The list is not random: actives were taken first. Their share in the collection is about 1.7%.
N-glyco inh: increase of ERlucT glycosylation luciferase signal, primary screen, N-linked glycosylation inhibitor project, D54 ERlucT cells, luminescence, set 2; reporter increase, % at 12.5 µM; AID 588692, 2011; hit rate 0.23% among 360,000; D54 ERlucT glycosylation luciferase reporter, 24 h; percent of 100 nM tunicamycin response;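 active = mean luciferase reporter signal, scaled so untreated is 0 and the glycosylation-blocking control 100, at or above a set limit in every replicate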;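 note: luciferase carries N-glycosylation sites so blocking glycosylation raises the light; 0% = median of neutral control wells and 100% = median of 100 nM tunicamycin wells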
aDG glyco up: activators of alpha-DG glycosylation, primary screen, uHTS, Pro5-aDG cells, AlphaScreen; activation, % at 10 µM; hit rate 0.22% among 360,000; AID 624168, 2012; alpha-DG glycosylation AlphaScreen (IIH6); 0% Pro5, 100% B10-LARGE cell signal;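 active = activation of at least 8% versus controls, or a plate z-score of at least 8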;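 note: Pro5 are CHO cells carrying HIG-tagged alpha-DG that lacks glycosylation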
ARNT-TACC3 inh: disruptors of ARNT/TACC3 protein interaction, primary screen, biochemical, AlphaScreen, single concentration | inhibition, % at 9.99 µM | Transforming acidic coiled-coil-containing protein 3 (Homo sapiens), Q9Y6A5 | AlphaScreen His-ARNT PAS-B/GST-TACC3 binding, luminescence; TACC3 fragment carries E629A point mutation | hit rate 0.66% among 390,000;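 active = mean inhibition of replicates at least 50% and at least half of replicates each reaching 50%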;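 note: 0% = complete ARNT plus TACC3 wells and 100% = ARNT alone without TACC3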
Vif inh: HIV Vif self-association inhibitors, primary screen, imaging, HEK293T, single point; hit rate 0.35% among 340,000; AID 602346, 2012; HEK293T cells, Vif self-association by quenched fluorescence, 24 h; inhibition, % at 7.49 µM; in the data active = inhibition above about 50%, passing the limit was not always enough
H9c2 protect: cardioprotection against H2O2-induced cell death, primary screen, uHTS, H9c2 cells, ATPLite luminescence; AID 588492, 2011; hit rate 0.63% among 360,000; H9c2 cardiomyocytes, H2O2 injury protection, 2 h; protection from H2O2 cell death, % at 20 µM;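 active = compounds giving at least 50% protection of heart cells from peroxide-induced death in the single-dose screen, raw or plate-pattern-corrected value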;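 note: 0% = DMSO wells with peroxide and 100% = DMSO wells without peroxide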
* marks the source's active call; other numbers are inactive results; . = no result given; + = active, no number.

SMILES	N-glyco inh	aDG glyco up	ARNT-TACC3 inh	Vif inh	H9c2 protect
O=C(C[C@H]1CC[C@H]2[C@@H](COC[C@@H](O)CN2Cc2cccc(C(F)(F)F)c2)O1)NCCc1ccncc1	.	.	5.4	.	.
Cc1noc(C)c1S(=O)(=O)Nc1ccc2c(c1)C(=O)N([C@H](C)CO)C[C@@H](C)[C@H](CN(C)Cc1ccncc1)O2	.	.	-2.2	.	.
COc1cc(C)cc(C(=O)C=Cc2ccccc2)c1O	31.3*	0.3	-2.8	-12.6	15.7
COC(=O)c1ccccc1NC(=O)c1cnn2c(C)cc(C)nc12	0.6	-0.2	1.7	-0.6	1.0
Cc1ccc(NC(=O)/C=C/c2ccco2)nc1	2.5	-0.4	-1.6	51.4*	-8.6
CC(C)(C)OC(=O)NCc1ccc(NC(=O)c2nc[nH]c2C(=O)NCCCCNC(=O)c2[nH]cnc2C(=O)Nc2ccc(CNC(=O)OC(C)(C)C)cc2)cc1	-6.4	-0.5	13.0	9.4	67.0*
CC(C)NC(=O)Nc1cccc2c1O[C@H](CN(C)Cc1ccc(C(=O)O)cc1)[C@H](C)CN([C@H](C)CO)C2=O	.	.	1.7	.	.
S=C(Nc1ccc2nc(-c3ccccn3)c(-c3ccccn3)nc2c1)N1CCCCCC1	-1.7	-0.5	8.4	-15.0	1.1
Cc1ccc(NC(=O)c2ccc(NCc3ccco3)c([N+](=O)[O-])c2)cc1Cl	-5.0	-0.3	-1.0	82.2*	-0.2
CC(C)COc1ccc(C(=O)OCCN2CCCCC2)cc1	-4.9	0.2	+	4.8	-3.0
COc1ccccc1NS(=O)(=O)c1cccc(C(=O)N/N=C/c2c(CO)cnc(C)c2O)c1	1.9	0.0	.	-11.8	52.5*
O=S(=O)(O)c1cc(O)c2c(O)c(N=Nc3cc(Cl)ccc3O)c(S(=O)(=O)O)cc2c1	-9.3	-0.3	69.1*	-0.6	-7.8
O=C(C[C@@H]1CC[C@@H](NC(=O)C2CCC2)[C@@H](CO)O1)Nc1nccs1	.	.	-4.3	.	.
Cc1nc2ccccc2c(=O)n1-c1ccc(F)c(NS(=O)(=O)c2ccccc2F)c1	0.3	0.3	-0.8	-14.4	4.5
O=C(NN=Cc1ccc(O)cc1O)c1ccccc1NS(=O)(=O)c1cccs1	-1.1	0.1	46.8*	0.7	51.4*
COc1ccc([C@@H]2[C@@H]3C(=O)N(C(C)(C)C)C(=O)[C@@H]3[C@]3(Cc4ccccc4)C(=O)N(c4cccc(C)c4)C(=O)N23)cc1	56.0*	0.6	-3.9	6.9	0.0
Cc1cc(C)c(Nc2cc(S(=O)(=O)O)c(N)c3c2C(=O)c2ccccc2C3=O)c(C)c1	-6.3	-1.1	54.6*	1.6	-6.7
C=CCNc1oc(-c2ccc(Cl)cc2)nc1C#N	12.3	0.2	30.7	-4.0	51.7*
O=[N+]([O-])c1cccc(S(=O)(=O)[N-]c2nc3ccccc3nc2-n2cc[n+](Cc3ccccc3)c2)c1	9.9	-0.1	-12.1	5.6	2.7
COc1ccc(CN(C)C(=O)C(Cc2ccccc2)NC(=O)c2ccccc2)c(OC)c1OC (stereo not given)	-1.3	-0.5	.	-6.3	42.8
CCOc1ccc(C(C(=O)NCC2CCCO2)N(C(=O)c2snc(C(N)=O)c2N)c2ccccc2F)cc1 (stereo not given)	-3.7	0.0	-9.4	-9.3	61.0*
CC(C)(C)OC(=O)N1CCN(C(=O)c2cccnc2Cl)CC1	0.7	-0.1	-3.1	-3.9	0.5
CC(=O)N(C)C[C@H]1Oc2cc(C3=CCCC3)ccc2S(=O)(=O)N([C@@H](C)CO)C[C@@H]1C	.	.	-3.1	.	.
C[C@@H]1CCCCO[C@H](CN(C)S(=O)(=O)c2cccs2)[C@@H](C)CN([C@@H](C)CO)C(=O)c2cc(NS(C)(=O)=O)ccc2O1	.	.	+	.	.
O=C(Nc1ccc(N2CCOCC2)cc1)c1cccc(S(=O)(=O)N2CCCCC2)c1	-4.2	0.4	-7.1	.	-10.1
CN1C(=O)c2cc(NC(=O)C3CC3)ccc2OC[C@@H]2O[C@@H](CC(=O)NCc3cccc(F)c3)CC[C@H]21	.	.	-14.9	.	.
O=C(CCc1nc2ccccc2c(=O)[nH]1)N1CCN(S(=O)(=O)c2cccc([N+](=O)[O-])c2)CC1	5.7	0.1	-3.6	-3.5	70.4*
N#Cc1cccc(NC(=O)CSc2nnc(-c3n[nH]c4ccccc34)o2)c1	-0.4	-0.1	-4.7	1.3	1.6
CN1CCN(Cc2nc3c(c(=O)n(C)c(=O)n3C)n2CCCc2ccccc2)CC1	2.8	2.2	-25.4	12.4	-6.1
